# Source: PubChem BioAssay AID1159580 (chemical genetic matrix, 2015)
# Screen size: about 5,500 compounds; about 2,000 (36%) were called active. Another 18% or so got no clear call; they are omitted. The list shows a part of the results. Unmarked numbers belong to inactive results. Cut-off read from the data, not from the text of the source: active = normalized growth mostly below about 0.91 (no sharp cut-off); inconclusive = no clear call, values can overlap the other calls; inactive = mostly above about 0.92.
# Assay: chemical genetic growth profiling, strain panel (AID 1159580);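 note: tested at 20 µM; growth read once vehicle control cultures reached saturation at 30 °C; 1 = growth at the plate median or of vehicle wells; lower values mean less growth of the strain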
# Settings: growth OD
# [1] = S. cerevisiae deletion strains, locus YAL013W, strain DEP1, active compounds read low
# [2] = S. cerevisiae deletion strains, locus YGR078C, strain PAC10, active compounds read low
# [3] = S. cerevisiae deletion strains, locus YJR075W, strain HOC1, active compounds read low
# [4] = S. cerevisiae deletion strains, locus YMR307W, strain GAS1, active compounds read low
# [5] = S. cerevisiae deletion strains, locus YNL322C, strain KRE1, active compounds read low
# [6] = S. cerevisiae deletion strains, locus YPL055C, strain LGE1, active compounds read low
# [7] = S. cerevisiae deletion strains, locus YBR229C, strain ROT2, active compounds read low
# [8] = S. cerevisiae deletion strains, locus YDL101C, strain DUN1, active compounds read low
# [9] = S. cerevisiae deletion strains, locus YDR150W, strain NUM1, active compounds read low
# [10] = S. cerevisiae deletion strains, locus YEL061C, strain CIN8, active compounds read low
# [11] = S. cerevisiae deletion strains, locus YHR030C, strain SLT2, active compounds read low
# [12] = S. cerevisiae deletion strains, locus YHR087W, strain rtc3, active compounds read low
# [13] = S. cerevisiae deletion strains, locus YJR043C, strain POL32, active compounds read low
# [14] = S. cerevisiae deletion strains, locus YLR039C, strain RIC1, active compounds read low
# [15] = S. cerevisiae deletion strains, locus YLR058C, strain SHM2 (second series), active compounds read low
# [16] = S. cerevisiae deletion strains, locus YLR085C, strain ARP6, active compounds read low
# [17] = S. cerevisiae deletion strains, locus YLR262C, strain YPT6, active compounds read low
# [18] = S. cerevisiae deletion strains, locus YML094W, strain GIM5, active compounds read low
# [19] = S. cerevisiae deletion strains, locus YMR219W, strain ESC1, active compounds read low
# [20] = S. cerevisiae deletion strains, locus YMR263W, strain SAP30, active compounds read low
# [21] = S. cerevisiae deletion strains, locus YNL153C, strain GIM3, active compounds read low
# [22] = S. cerevisiae deletion strains, locus YNL298W, strain CLA4 (second series), active compounds read low
# [23] = S. cerevisiae deletion strains, locus YNR030W, strain Alg12, active compounds read low
# [24] = S. cerevisiae deletion strains, locus YPL241C, strain CIN2, active compounds read low
# [25] = S. cerevisiae deletion strains, locus YPR135W, strain CTF4, active compounds read low
# [26] = S. cerevisiae deletion strains, locus YDL134C, strain PPH21, active compounds read low
smiles,measurement,setting,value
CCNC(=O)C1OC(n2cnc3c(NCc4ccccc4)ncnc32)C(O)C1O (stereo unspecified),normalized growth,[1],0.989
same,normalized growth,"S. cerevisiae deletion strains, locus YAL040C, strain CLN3, active compounds read low",0.987
same,normalized growth,"S. cerevisiae deletion strains, locus YCL061C, strain MRC1 (second series), active compounds read low",1.01
same,normalized growth,"S. cerevisiae deletion strains, locus YDR363W, strain ESC2, active compounds read low",0.958
same,normalized growth,"S. cerevisiae deletion strains, locus YER002W, strain NOP16, active compounds read low",1.01
same,normalized growth,[2],0.979
same,normalized growth,[3],1
same,normalized growth,[4],1
same,normalized growth,"S. cerevisiae deletion strains, locus YNL128W, strain TEP1, active compounds read low",0.959
same,normalized growth,"S. cerevisiae deletion strains, locus YNL175C, strain NOP13, active compounds read low",0.967
same,normalized growth,"S. cerevisiae deletion strains, locus YNL197C, strain WHI3, active compounds read low",0.95
same,normalized growth,"S. cerevisiae deletion strains, locus YNL224C, strain SQS1, active compounds read low",0.984
same,normalized growth,[5],0.99
same,normalized growth,"S. cerevisiae deletion strains, locus YOR083W, strain WHI5 (second series), active compounds read low",0.956
same,normalized growth,[6],1
Cc1noc(C)c1NC(N)=O,normalized growth,[1],0.994
same,normalized growth,[7],0.989
same,normalized growth,[8],0.974
same,normalized growth,[9],0.979
same,normalized growth,[10],0.981
same,normalized growth,[2],0.983
same,normalized growth,"S. cerevisiae deletion strains, locus YGR229C, strain SMI1, active compounds read low",1.03
same,normalized growth,[11],1.04
same,normalized growth,[12],0.968
same,normalized growth,"S. cerevisiae deletion strains, locus YJL187C, strain SWE1, active compounds read low",0.998
same,normalized growth,[13],0.995
same,normalized growth,[3],1.04
same,normalized growth,"S. cerevisiae deletion strains, locus YKL190W, strain CNB1, active compounds read low",1.01
same,normalized growth,[14],0.97
same,normalized growth,[15],0.992
same,normalized growth,[16],1.01
same,normalized growth,[17],0.997
same,normalized growth,[18],0.952
same,normalized growth,[19],0.993
same,normalized growth,[20],1.03
same,normalized growth,[4],1.21
same,normalized growth,[21],0.999
same,normalized growth,[22],0.978
same,normalized growth,[5],0.987
same,normalized growth,[23],0.987
same,normalized growth,"S. cerevisiae deletion strains, locus YOL006C, strain TOP1, active compounds read low",1.04
same,normalized growth,[6],0.975
same,normalized growth,[24],0.986
same,normalized growth,[25],0.898
Cc1noc(N)c1C(N)=S,normalized growth,[1],0.986
same,normalized growth,[7],1
same,normalized growth,[8],1.02
same,normalized growth,[26],0.993
same,normalized growth,[9],1
same,normalized growth,[10],1
same,normalized growth,[2],1.02
same,normalized growth,[11],1.05
same,normalized growth,[12],1
same,normalized growth,[13],1.01
same,normalized growth,[3],1.05
same,normalized growth,[14],1.05
same,normalized growth,[15],1
same,normalized growth,[16],1.17
same,normalized growth,[17],1.01
same,normalized growth,[18],0.99
same,normalized growth,[19],1.01
same,normalized growth,[20],1
same,normalized growth,[21],1.01
same,normalized growth,[22],1.03
same,normalized growth,[5],0.998
same,normalized growth,[23],0.995
same,normalized growth,[6],1.01
same,normalized growth,[24],1.17 [resistant] (active)
same,normalized growth,[25],0.982
same,normalized growth,"S. cerevisiae strains, strain wild type, active compounds read low",0.986
OC1CCN(c2cc(C(F)(F)F)nc3cc(Cl)cc(Cl)c23)CC1,normalized growth,"S. cerevisiae deletion strains, locus YAR019C, strain CDC15, active compounds read low",0.982
same,normalized growth,"S. cerevisiae deletion strains, locus YBL105C, strain PKC1, active compounds read low",0.984
same,normalized growth,"S. cerevisiae deletion strains, locus YBR135W, strain CKS1, active compounds read low",0.978
same,normalized growth,"S. cerevisiae deletion strains, locus YBR136W, strain MEC1, active compounds read low",0.978
same,normalized growth,"S. cerevisiae deletion strains, locus YBR160W, strain CDC28, active compounds read low",0.973
same,normalized growth,"S. cerevisiae deletion strains, locus YDL017W, strain CDC7, active compounds read low",0.977
same,normalized growth,"S. cerevisiae deletion strains, locus YDL028C, strain MPS1, active compounds read low",0.982
same,normalized growth,[8],0.976
same,normalized growth,"S. cerevisiae deletion strains, locus YDL108W, strain KIN28, active compounds read low",0.979
same,normalized growth,"S. cerevisiae deletion strains, locus YDL132W, strain cdc53, active compounds read low",0.969
same,normalized growth,"S. cerevisiae deletion strains, locus YDL214C, strain PRR2, active compounds read low",0.98
same,normalized growth,"S. cerevisiae deletion strains, locus YDR052C, strain DBF4, active compounds read low",0.989
same,normalized growth,"S. cerevisiae deletion strains, locus YDR054C, strain cdc34, active compounds read low",0.969
same,normalized growth,"S. cerevisiae deletion strains, locus YDR226W, strain ADK1, active compounds read low",0.973
same,normalized growth,"S. cerevisiae deletion strains, locus YDR477W, strain SNF1, active compounds read low",0.913
same,normalized growth,"S. cerevisiae deletion strains, locus YER123W, strain YCK3, active compounds read low",0.965
same,normalized growth,"S. cerevisiae deletion strains, locus YER133W, strain GLC7, active compounds read low",0.971
same,normalized growth,"S. cerevisiae deletion strains, locus YFL009W, strain cdc4, active compounds read low",0.986
same,normalized growth,"S. cerevisiae deletion strains, locus YFL029C, strain CAK1, active compounds read low",0.984
same,normalized growth,"S. cerevisiae deletion strains, locus YFR003C, strain YPI1, active compounds read low",0.978
same,normalized growth,"S. cerevisiae deletion strains, locus YFR019W, strain FAB1, active compounds read low",1
same,normalized growth,"S. cerevisiae deletion strains, locus YFR028C, strain CDC14, active compounds read low",0.979
same,normalized growth,"S. cerevisiae deletion strains, locus YGR040W, strain KSS1, active compounds read low",0.921
same,normalized growth,"S. cerevisiae deletion strains, locus YGR052W, strain FMP48, active compounds read low",1.1
same,normalized growth,"S. cerevisiae deletion strains, locus YGR092W, strain DBF2, active compounds read low",0.994
same,normalized growth,[11],0.793 (active)
same,normalized growth,"S. cerevisiae deletion strains, locus YHR079C, strain IRE1, active compounds read low",0.979
same,normalized growth,"S. cerevisiae deletion strains, locus YHR082C, strain KSP1, active compounds read low",1.06
same,normalized growth,"S. cerevisiae deletion strains, locus YHR205W, strain SCH9, active compounds read low",0.975
same,normalized growth,"S. cerevisiae deletion strains, locus YIL147C, strain SLN1, active compounds read low",0.976
same,normalized growth,"S. cerevisiae deletion strains, locus YJL095W, strain BCK1, active compounds read low",0.887
same,normalized growth,"S. cerevisiae deletion strains, locus YJL128C, strain PBS2, active compounds read low",0.989
same,normalized growth,"S. cerevisiae deletion strains, locus YJL157C, strain FAR1, active compounds read low",0.972
same,normalized growth,"S. cerevisiae deletion strains, locus YJR016C, strain ILV3, active compounds read low",0.984
same,normalized growth,"S. cerevisiae deletion strains, locus YJR066W, strain TOR1 (second series), active compounds read low",0.963
same,normalized growth,"S. cerevisiae deletion strains, locus YJR066W, strain TOR1, active compounds read low",0.938
same,normalized growth,"S. cerevisiae deletion strains, locus YKL048C, strain ELM1, active compounds read low",0.979
same,normalized growth,"S. cerevisiae deletion strains, locus YKL067W, strain YNK1, active compounds read low",0.977
same,normalized growth,"S. cerevisiae deletion strains, locus YKL101W, strain HSL1, active compounds read low",0.984
same,normalized growth,"S. cerevisiae deletion strains, locus YKL193C, strain SDS22, active compounds read low",0.969
same,normalized growth,"S. cerevisiae deletion strains, locus YKL203C, strain TOR2, active compounds read low",0.987
same,normalized growth,"S. cerevisiae deletion strains, locus YLR113W, strain HOG1, active compounds read low",0.951
same,normalized growth,"S. cerevisiae deletion strains, locus YLR133W, strain CKI1, active compounds read low",0.976
same,normalized growth,"S. cerevisiae deletion strains, locus YLR403W, strain SFP1, active compounds read low",0.992
same,normalized growth,"S. cerevisiae deletion strains, locus YML070W, strain DAK1, active compounds read low",0.969
same,normalized growth,"S. cerevisiae deletion strains, locus YMR001C, strain CDC5, active compounds read low",0.971
same,normalized growth,"S. cerevisiae deletion strains, locus YMR205C, strain PFK2 (second series), active compounds read low",0.975
same,normalized growth,"S. cerevisiae deletion strains, locus YMR277W, strain FCP1, active compounds read low",0.97
same,normalized growth,"S. cerevisiae deletion strains, locus YNL006W, strain LST8, active compounds read low",0.968
same,normalized growth,"S. cerevisiae deletion strains, locus YNL020C, strain ARK1, active compounds read low",0.972
same,normalized growth,"S. cerevisiae deletion strains, locus YNL161W, strain CBK1, active compounds read low",0.975
same,normalized growth,"S. cerevisiae deletion strains, locus YNL183C, strain NPR1, active compounds read low",0.971
same,normalized growth,"S. cerevisiae deletion strains, locus YNL207W, strain RIO2, active compounds read low",0.979
same,normalized growth,"S. cerevisiae deletion strains, locus YNL222W, strain SSU72, active compounds read low",0.98
same,normalized growth,"S. cerevisiae deletion strains, locus YNL307C, strain MCK1 (second series), active compounds read low",0.962
same,normalized growth,"S. cerevisiae deletion strains, locus YOL078W, strain AVO1, active compounds read low",0.98
same,normalized growth,"S. cerevisiae deletion strains, locus YOL136C, strain PFK27, active compounds read low",0.981
same,normalized growth,"S. cerevisiae deletion strains, locus YOR061W, strain CKA2, active compounds read low",0.964
same,normalized growth,"S. cerevisiae deletion strains, locus YOR119C, strain RIO1, active compounds read low",1.01
same,normalized growth,"S. cerevisiae deletion strains, locus YOR231W, strain MKK1, active compounds read low",0.946
same,normalized growth,"S. cerevisiae deletion strains, locus YOR329C, strain SCD5, active compounds read low",0.986
same,normalized growth,"S. cerevisiae deletion strains, locus YPL031C, strain PHO85, active compounds read low",0.908
same,normalized growth,"S. cerevisiae deletion strains, locus YPL153C, strain RAD53, active compounds read low",0.937
same,normalized growth,"S. cerevisiae deletion strains, locus YPL204W, strain HRR25, active compounds read low",0.938
same,normalized growth,"S. cerevisiae deletion strains, locus YPL209C, strain IPL1, active compounds read low",0.971
same,normalized growth,"S. cerevisiae deletion strains, locus YPL256C, strain CLN2, active compounds read low",0.947
same,normalized growth,"S. cerevisiae deletion strains, locus YPR025C, strain CCL1, active compounds read low",0.969
same,normalized growth,"S. cerevisiae deletion strains, locus YPR106W, strain ISR1, active compounds read low",0.991
same,normalized growth,"S. cerevisiae deletion strains, locus YPR111W, strain DBF20, active compounds read low",0.985
same,normalized growth,"S. cerevisiae deletion strains, strain NNK1, active compounds read low",1
same,normalized growth,"S. cerevisiae deletion strains, strain TSCII, active compounds read low",0.97
CC(=O)Nc1c(C)c(C)c(C)c(C)c1NC(C)=O,normalized growth,[1],1.01
same,normalized growth,[7],1.01
same,normalized growth,[8],1
same,normalized growth,[26],1
same,normalized growth,[9],0.989
same,normalized growth,[10],1.02
same,normalized growth,[2],0.994
same,normalized growth,[11],1.14
same,normalized growth,[12],0.997
same,normalized growth,[13],1.01
same,normalized growth,[3],0.988
same,normalized growth,[14],1.04
same,normalized growth,[15],1.02
same,normalized growth,[16],1.07
same,normalized growth,[17],1.02
same,normalized growth,[18],1.04
same,normalized growth,[19],1.02
same,normalized growth,[20],1.01
same,normalized growth,[21],0.995
same,normalized growth,[22],1.06
same,normalized growth,[5],1.01
same,normalized growth,[23],1.03
same,normalized growth,[6],1.03
same,normalized growth,[24],1.15 [resistant] (active)
same,normalized growth,[25],1.09
